In the supplement of paper PMC6411743:
± gives the standard deviation of the averaged measurements. Targets with the largest changes are over-represented here; the source holds about 6,500 in all.

Compound: Nc1ncnc2c1ncn2[C@@H]1O[C@H](COP(=O)(O)OP(=O)(O)OP(=O)(O)O)[C@@H](O)[C@H]1O [adenosine triphosphate]
Assay: NP40-soluble protein abundance relative to vehicle (solubility fold change) (ratio); higher = more soluble protein in presence of ATP
How it was run: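 Jurkat crude lysate prepared with a Dounce homogeniser was treated at eight concentrations spanning 0.1 to 10 mM, 10 min at room temperature then 3 min at 37 °C. Solubilisation with 0.8% NP40 and benzonase and ultracentrifugation preceded TMT labelling of the supernatant for LC-MS/MS. Fold change against the detergent-processed vehicle was determined per replicate from vsn-normalised intensities, across three independent experiments.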

Chain of UniProt Q9Y2H0 (Q9Y2H0 whole entry): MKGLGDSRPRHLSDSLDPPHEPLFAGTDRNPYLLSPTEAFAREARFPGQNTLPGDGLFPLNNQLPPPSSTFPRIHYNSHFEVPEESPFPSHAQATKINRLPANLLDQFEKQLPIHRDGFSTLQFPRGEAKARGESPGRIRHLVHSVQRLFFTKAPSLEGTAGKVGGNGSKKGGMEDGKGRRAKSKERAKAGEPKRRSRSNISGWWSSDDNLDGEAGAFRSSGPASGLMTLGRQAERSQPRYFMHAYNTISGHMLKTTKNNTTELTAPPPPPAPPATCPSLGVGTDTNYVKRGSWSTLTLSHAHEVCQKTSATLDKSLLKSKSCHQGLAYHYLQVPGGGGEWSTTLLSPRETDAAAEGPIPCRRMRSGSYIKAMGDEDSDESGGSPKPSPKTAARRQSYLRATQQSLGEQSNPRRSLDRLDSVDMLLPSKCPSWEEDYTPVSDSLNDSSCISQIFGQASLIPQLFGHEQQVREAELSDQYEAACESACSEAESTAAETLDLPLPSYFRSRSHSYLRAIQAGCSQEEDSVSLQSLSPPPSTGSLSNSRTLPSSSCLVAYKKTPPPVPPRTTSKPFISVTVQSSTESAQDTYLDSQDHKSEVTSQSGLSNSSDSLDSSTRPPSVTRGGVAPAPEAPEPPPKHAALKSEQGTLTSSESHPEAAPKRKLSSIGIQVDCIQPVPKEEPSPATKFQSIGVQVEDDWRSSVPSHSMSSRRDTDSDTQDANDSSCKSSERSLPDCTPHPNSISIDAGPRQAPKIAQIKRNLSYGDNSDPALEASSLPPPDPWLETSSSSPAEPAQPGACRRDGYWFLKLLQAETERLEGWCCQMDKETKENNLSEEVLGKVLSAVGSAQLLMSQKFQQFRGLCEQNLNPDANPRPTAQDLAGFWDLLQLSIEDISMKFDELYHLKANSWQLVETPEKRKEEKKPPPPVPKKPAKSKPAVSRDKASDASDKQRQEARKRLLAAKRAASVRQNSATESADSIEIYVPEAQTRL
Chain of UniProt Q9Y383 (Q9Y383 whole entry): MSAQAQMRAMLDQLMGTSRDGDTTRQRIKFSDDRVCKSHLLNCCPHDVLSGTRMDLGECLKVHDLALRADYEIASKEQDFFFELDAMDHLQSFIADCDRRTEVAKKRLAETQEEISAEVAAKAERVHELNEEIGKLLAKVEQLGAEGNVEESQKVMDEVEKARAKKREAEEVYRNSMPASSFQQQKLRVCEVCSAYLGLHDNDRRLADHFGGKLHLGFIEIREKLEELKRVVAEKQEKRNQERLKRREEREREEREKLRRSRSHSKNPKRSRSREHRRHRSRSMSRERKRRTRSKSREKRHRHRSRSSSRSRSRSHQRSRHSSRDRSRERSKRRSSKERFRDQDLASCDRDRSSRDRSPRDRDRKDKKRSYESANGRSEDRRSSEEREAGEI
Chain of UniProt Q9Y2X3 (Q9Y2X3 whole entry): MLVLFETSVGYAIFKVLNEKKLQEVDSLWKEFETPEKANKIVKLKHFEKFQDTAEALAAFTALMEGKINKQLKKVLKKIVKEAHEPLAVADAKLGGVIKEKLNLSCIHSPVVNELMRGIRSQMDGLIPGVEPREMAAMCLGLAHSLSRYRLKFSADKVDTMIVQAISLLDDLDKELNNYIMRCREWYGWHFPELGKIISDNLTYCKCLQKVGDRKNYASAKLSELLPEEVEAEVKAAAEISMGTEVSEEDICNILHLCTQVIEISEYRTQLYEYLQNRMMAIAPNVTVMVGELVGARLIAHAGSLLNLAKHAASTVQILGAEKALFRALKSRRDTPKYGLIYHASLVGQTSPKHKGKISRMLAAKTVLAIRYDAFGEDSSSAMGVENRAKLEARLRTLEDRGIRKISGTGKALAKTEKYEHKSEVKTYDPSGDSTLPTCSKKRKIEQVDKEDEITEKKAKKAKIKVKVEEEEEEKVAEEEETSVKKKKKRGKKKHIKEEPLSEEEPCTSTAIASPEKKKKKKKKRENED
Chain of UniProt Q9Y3I0 (Q9Y3I0 whole entry): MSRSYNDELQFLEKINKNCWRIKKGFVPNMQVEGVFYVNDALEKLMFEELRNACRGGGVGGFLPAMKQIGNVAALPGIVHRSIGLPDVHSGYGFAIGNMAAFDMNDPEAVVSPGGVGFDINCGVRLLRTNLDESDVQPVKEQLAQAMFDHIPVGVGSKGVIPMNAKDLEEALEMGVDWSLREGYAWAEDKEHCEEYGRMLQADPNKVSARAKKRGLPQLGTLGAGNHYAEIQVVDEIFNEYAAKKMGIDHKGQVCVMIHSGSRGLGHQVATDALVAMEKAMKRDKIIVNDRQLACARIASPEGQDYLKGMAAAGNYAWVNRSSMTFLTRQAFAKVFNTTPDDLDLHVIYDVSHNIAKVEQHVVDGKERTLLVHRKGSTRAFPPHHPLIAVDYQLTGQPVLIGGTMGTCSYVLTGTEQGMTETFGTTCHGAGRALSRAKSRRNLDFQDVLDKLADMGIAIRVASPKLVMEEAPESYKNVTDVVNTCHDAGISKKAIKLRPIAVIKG
Chain of UniProt Q9Y3C6 (Q9Y3C6 whole entry): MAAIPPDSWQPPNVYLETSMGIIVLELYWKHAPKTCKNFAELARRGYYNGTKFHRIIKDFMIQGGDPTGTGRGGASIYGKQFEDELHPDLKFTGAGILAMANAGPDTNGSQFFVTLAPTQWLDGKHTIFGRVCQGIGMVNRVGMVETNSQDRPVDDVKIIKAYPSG
Chain of UniProt Q9UKK3 (Q9UKK3 whole entry): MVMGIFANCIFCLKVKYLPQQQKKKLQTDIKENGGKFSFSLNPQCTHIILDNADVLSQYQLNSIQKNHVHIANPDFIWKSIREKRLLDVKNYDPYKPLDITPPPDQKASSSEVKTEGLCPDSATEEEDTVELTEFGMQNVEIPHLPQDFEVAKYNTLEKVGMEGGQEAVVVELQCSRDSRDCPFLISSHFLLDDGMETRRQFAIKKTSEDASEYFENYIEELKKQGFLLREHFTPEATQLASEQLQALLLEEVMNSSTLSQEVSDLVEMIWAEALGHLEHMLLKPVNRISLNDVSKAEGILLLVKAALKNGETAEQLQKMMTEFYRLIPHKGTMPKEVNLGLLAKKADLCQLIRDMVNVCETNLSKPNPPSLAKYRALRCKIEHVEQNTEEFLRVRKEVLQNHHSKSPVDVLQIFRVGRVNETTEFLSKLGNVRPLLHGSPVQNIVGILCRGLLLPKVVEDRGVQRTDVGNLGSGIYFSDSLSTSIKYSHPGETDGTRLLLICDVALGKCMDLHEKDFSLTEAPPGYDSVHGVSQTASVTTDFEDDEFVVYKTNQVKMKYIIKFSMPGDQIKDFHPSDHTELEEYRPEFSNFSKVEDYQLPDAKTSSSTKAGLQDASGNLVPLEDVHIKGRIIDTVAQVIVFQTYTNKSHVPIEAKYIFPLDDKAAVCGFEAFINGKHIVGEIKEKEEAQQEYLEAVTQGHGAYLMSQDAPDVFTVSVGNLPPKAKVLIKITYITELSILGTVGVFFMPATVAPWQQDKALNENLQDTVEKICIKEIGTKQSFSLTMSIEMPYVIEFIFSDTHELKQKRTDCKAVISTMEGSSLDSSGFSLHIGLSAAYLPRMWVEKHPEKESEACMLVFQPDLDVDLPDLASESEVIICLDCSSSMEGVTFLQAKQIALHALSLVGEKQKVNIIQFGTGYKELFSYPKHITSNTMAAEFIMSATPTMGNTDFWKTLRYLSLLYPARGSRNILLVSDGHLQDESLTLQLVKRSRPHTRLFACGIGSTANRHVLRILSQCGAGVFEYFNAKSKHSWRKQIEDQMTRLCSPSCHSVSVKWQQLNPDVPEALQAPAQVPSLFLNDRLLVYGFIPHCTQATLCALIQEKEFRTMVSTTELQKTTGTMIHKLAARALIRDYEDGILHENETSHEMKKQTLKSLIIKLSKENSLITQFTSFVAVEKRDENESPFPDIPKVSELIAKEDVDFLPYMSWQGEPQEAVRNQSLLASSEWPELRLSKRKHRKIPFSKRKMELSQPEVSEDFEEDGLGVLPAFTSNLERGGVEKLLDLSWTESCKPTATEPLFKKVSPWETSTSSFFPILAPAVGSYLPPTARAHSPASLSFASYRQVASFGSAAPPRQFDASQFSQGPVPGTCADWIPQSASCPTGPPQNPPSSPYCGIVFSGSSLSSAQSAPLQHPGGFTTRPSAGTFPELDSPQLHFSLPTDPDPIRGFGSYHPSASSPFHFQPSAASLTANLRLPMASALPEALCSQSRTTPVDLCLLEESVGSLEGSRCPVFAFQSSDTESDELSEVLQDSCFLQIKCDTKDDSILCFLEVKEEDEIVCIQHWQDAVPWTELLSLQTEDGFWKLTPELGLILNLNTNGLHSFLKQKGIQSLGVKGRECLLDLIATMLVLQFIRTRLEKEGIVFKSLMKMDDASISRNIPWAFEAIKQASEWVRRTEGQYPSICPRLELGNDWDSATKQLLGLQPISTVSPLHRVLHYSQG
Chain of UniProt Q9Y570 (Q9Y570 whole entry): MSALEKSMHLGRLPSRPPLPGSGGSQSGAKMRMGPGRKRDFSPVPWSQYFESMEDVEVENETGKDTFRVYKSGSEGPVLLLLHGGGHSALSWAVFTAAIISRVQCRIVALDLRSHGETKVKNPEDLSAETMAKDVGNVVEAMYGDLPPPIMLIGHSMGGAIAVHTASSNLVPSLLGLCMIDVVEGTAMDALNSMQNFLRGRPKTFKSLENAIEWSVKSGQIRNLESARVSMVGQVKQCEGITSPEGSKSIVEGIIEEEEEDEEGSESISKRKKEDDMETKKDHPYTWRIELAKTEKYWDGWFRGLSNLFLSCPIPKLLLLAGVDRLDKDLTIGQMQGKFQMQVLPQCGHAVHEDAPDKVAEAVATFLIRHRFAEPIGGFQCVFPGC
Chain of UniProt Q9Y224 (Q9Y224 whole entry): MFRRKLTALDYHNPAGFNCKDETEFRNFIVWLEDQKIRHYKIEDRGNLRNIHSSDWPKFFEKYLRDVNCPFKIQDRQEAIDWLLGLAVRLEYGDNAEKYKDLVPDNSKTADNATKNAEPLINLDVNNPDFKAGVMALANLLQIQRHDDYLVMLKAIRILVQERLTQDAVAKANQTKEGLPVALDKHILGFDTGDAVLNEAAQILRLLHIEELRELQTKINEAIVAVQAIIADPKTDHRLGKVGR

Question: Which NP40-soluble protein abundance (concentration: 1mM) does the source give for WDR3 (UniProt Q9UNX4) here?
Answer: 1.28 ± 0.11

Question: What about the NP40-soluble protein abundance (concentration: 2mM) of the same target?
Answer: 1.46 ± 0.1

Question: And the NP40-soluble protein abundance (concentration: 4mM)?
Answer: 1.82 ± 0.17

Question: What about the NP40-soluble protein abundance (concentration: 6mM) of the same target?
Answer: 1.97 ± 0.2

Question: And the NP40-soluble protein abundance (concentration: 8mM)?
Answer: 2.23 ± 0.2

Question: What about the NP40-soluble protein abundance (concentration: 10mM) of the same target?
Answer: 2.34 ± 0.13

Question: With UniProt Q9Y224 as the target, how does the NP40-soluble protein abundance (concentration: 1mM) read?
Answer: 0.958 ± 0.053

Question: And the NP40-soluble protein abundance (concentration: 2mM)?
Answer: 0.872 ± 0.031

Question: And the NP40-soluble protein abundance (concentration: 4mM)?
Answer: 0.903 ± 0.092

Question: And the NP40-soluble protein abundance (concentration: 6mM)?
Answer: 0.918 ± 0.12

Question: And the NP40-soluble protein abundance (concentration: 8mM)?
Answer: 0.995 ± 0.011

Question: And the NP40-soluble protein abundance (concentration: 10mM)?
Answer: 0.782 ± 0.18

Question: For TMED3 (UniProt Q9Y3Q3), which NP40-soluble protein abundance (concentration: 1mM) is on record?
Answer: 1.08 ± 0.12

Question: What about the NP40-soluble protein abundance (concentration: 2mM) of the same target?
Answer: 1.07 ± 0.12

Question: And the NP40-soluble protein abundance (concentration: 4mM)?
Answer: 1.06 ± 0.086

Question: And the NP40-soluble protein abundance (concentration: 6mM)?
Answer: 1.04 ± 0.13

Question: What about the NP40-soluble protein abundance (concentration: 8mM) of the same target?
Answer: 1.06 ± 0.057

Question: What about the NP40-soluble protein abundance (concentration: 10mM) of the same target?
Answer: 1.04 ± 0.088

Question: What does the source list for PPME1 (UniProt Q9Y570)?
Answer: NP40-soluble protein abundance (concentration: 1mM): 0.951 ± 0.039; NP40-soluble protein abundance (concentration: 2mM): 0.972 ± 0.056; NP40-soluble protein abundance (concentration: 4mM): 0.956 ± 0.037; NP40-soluble protein abundance (concentration: 6mM): 0.933 ± 0.085; NP40-soluble protein abundance (concentration: 8mM): 0.941 ± 0.023; NP40-soluble protein abundance (concentration: 10mM): 0.953 ± 0.058

Question: Which results are given for “UniProt Q9Y639|Q9Y639-1|Q9Y639-3|Q9Y639-5”?
Answer: NP40-soluble protein abundance (concentration: 1mM): 0.919 ± 0.11; NP40-soluble protein abundance (concentration: 2mM): 0.888 ± 0.06; NP40-soluble protein abundance (concentration: 4mM): 0.938 ± 0.1; NP40-soluble protein abundance (concentration: 6mM): 0.926 ± 0.084; NP40-soluble protein abundance (concentration: 8mM): 0.896 ± 0.061; NP40-soluble protein abundance (concentration: 10mM): 0.851 ± 0.11

Question: What does the source list for PPIL1 (UniProt Q9Y3C6)?
Answer: NP40-soluble protein abundance (concentration: 1mM): 0.919 ± 0.019; NP40-soluble protein abundance (concentration: 2mM): 0.9512 ± 0.0074; NP40-soluble protein abundance (concentration: 4mM): 0.913 ± 0.034; NP40-soluble protein abundance (concentration: 6mM): 0.963 ± 0.031; NP40-soluble protein abundance (concentration: 8mM): 0.964 ± 0.016; NP40-soluble protein abundance (concentration: 10mM): 0.902 ± 0.065

Question: LUC7L2 (UniProt Q9Y383) was tested. Which NP40-soluble protein abundance (concentration: 1mM) did it give?
Answer: 1.84 ± 0.14

Question: What about the NP40-soluble protein abundance (concentration: 2mM) of the same target?
Answer: 1.95 ± 0.034

Question: What about the NP40-soluble protein abundance (concentration: 4mM) of the same target?
Answer: 2.05 ± 0.038

Question: What about the NP40-soluble protein abundance (concentration: 6mM) of the same target?
Answer: 2.21 ± 0.066

Question: What about the NP40-soluble protein abundance (concentration: 8mM) of the same target?
Answer: 2.12 ± 0.087

Question: And the NP40-soluble protein abundance (concentration: 10mM)?
Answer: 2.11 ± 0.095

Question: How did the NP40-soluble protein abundance (concentration: 1mM) turn out when NOP58 (UniProt Q9Y2X3) was run?
Answer: 1.08 ± 0.062

Question: And the NP40-soluble protein abundance (concentration: 2mM)?
Answer: 1.1 ± 0.054

Question: And the NP40-soluble protein abundance (concentration: 4mM)?
Answer: 1.2 ± 0.054

Question: What about the NP40-soluble protein abundance (concentration: 6mM) of the same target?
Answer: 1.35 ± 0.079

Question: What about the NP40-soluble protein abundance (concentration: 8mM) of the same target?
Answer: 1.51 ± 0.042

Question: And the NP40-soluble protein abundance (concentration: 10mM)?
Answer: 1.71 ± 0.13

Question: For UniProt Q9Y6X3, which NP40-soluble protein abundance (concentration: 1mM) is on record?
Answer: 0.977 ± 0.053

Question: What about the NP40-soluble protein abundance (concentration: 2mM) of the same target?
Answer: 1.06 ± 0.086

Question: What about the NP40-soluble protein abundance (concentration: 4mM) of the same target?
Answer: 1.15 ± 0.25

Question: What about the NP40-soluble protein abundance (concentration: 6mM) of the same target?
Answer: 1.09 ± 0.26

Question: And the NP40-soluble protein abundance (concentration: 8mM)?
Answer: 0.98 ± 0.057

Question: What about the NP40-soluble protein abundance (concentration: 10mM) of the same target?
Answer: 1.11 ± 0.22

Question: Which NP40-soluble protein abundance (concentration: 1mM) does the source give for UniProt Q9ULI0|Q9ULI0-2 here?
Answer: 1.69 ± 0.34

Question: What about the NP40-soluble protein abundance (concentration: 2mM) of the same target?
Answer: 1.83 ± 0.46

Question: What about the NP40-soluble protein abundance (concentration: 4mM) of the same target?
Answer: 1.86 ± 0.57

Question: What about the NP40-soluble protein abundance (concentration: 6mM) of the same target?
Answer: 1.86 ± 0.44

Question: And the NP40-soluble protein abundance (concentration: 8mM)?
Answer: 1.75 ± 0.44

Question: What about the NP40-soluble protein abundance (concentration: 10mM) of the same target?
Answer: 1.72 ± 0.48

Question: Which NP40-soluble protein abundance (concentration: 1mM) does the source give for PARP4 (UniProt Q9UKK3) here?
Answer: 1.14 ± 0.017

Question: And the NP40-soluble protein abundance (concentration: 2mM)?
Answer: 1.15 ± 0.12

Question: And the NP40-soluble protein abundance (concentration: 4mM)?
Answer: 1.12 ± 0.083

Question: And the NP40-soluble protein abundance (concentration: 6mM)?
Answer: 1.15 ± 0.14

Question: What about the NP40-soluble protein abundance (concentration: 8mM) of the same target?
Answer: 1.14 ± 0.042

Question: What about the NP40-soluble protein abundance (concentration: 10mM) of the same target?
Answer: 1.19 ± 0.085

Question: UniProt Q9UPN4-2|Q9UPN4-3|I3L2J8|Q9UPN4 was tested. Which NP40-soluble protein abundance (concentration: 1mM) did it give?
Answer: 1.15 ± 0.14

Question: What about the NP40-soluble protein abundance (concentration: 2mM) of the same target?
Answer: 1.18 ± 0.14

Question: What about the NP40-soluble protein abundance (concentration: 4mM) of the same target?
Answer: 1.35 ± 0.12

Question: And the NP40-soluble protein abundance (concentration: 6mM)?
Answer: 1.45 ± 0.21

Question: What about the NP40-soluble protein abundance (concentration: 8mM) of the same target?
Answer: 1.47 ± 0.26

Question: What about the NP40-soluble protein abundance (concentration: 10mM) of the same target?
Answer: 1.7 ± 0.26

Question: UniProt Q9Y5T5-2 was tested. Which NP40-soluble protein abundance (concentration: 1mM) did it give?
Answer: 1.08 ± 0.067

Question: What about the NP40-soluble protein abundance (concentration: 2mM) of the same target?
Answer: 1.11 ± 0.032

Question: And the NP40-soluble protein abundance (concentration: 4mM)?
Answer: 1.19 ± 0.014

Question: And the NP40-soluble protein abundance (concentration: 6mM)?
Answer: 1.33 ± 0.045

Question: What about the NP40-soluble protein abundance (concentration: 8mM) of the same target?
Answer: 1.351 ± 0.012

Question: And the NP40-soluble protein abundance (concentration: 10mM)?
Answer: 1.41 ± 0.028

Question: With DBR1 (UniProt Q9UK59) as the target, how does the NP40-soluble protein abundance (concentration: 1mM) read?
Answer: 1.04 ± 0.066

Question: What about the NP40-soluble protein abundance (concentration: 2mM) of the same target?
Answer: 1.03 ± 0.066

Question: And the NP40-soluble protein abundance (concentration: 4mM)?
Answer: 1.02 ± 0.051

Question: What about the NP40-soluble protein abundance (concentration: 6mM) of the same target?
Answer: 0.973 ± 0.11

Question: What about the NP40-soluble protein abundance (concentration: 8mM) of the same target?
Answer: 1.03 ± 0.056

Question: What about the NP40-soluble protein abundance (concentration: 10mM) of the same target?
Answer: 1.03 ± 0.044

Question: How did the NP40-soluble protein abundance (concentration: 1mM) turn out when UniProt Q9Y2H0|Q9Y2H0-3|Q9Y2H0-1 was run?
Answer: 0.921 ± 0.038

Question: And the NP40-soluble protein abundance (concentration: 2mM)?
Answer: 0.899 ± 0.068

Question: What about the NP40-soluble protein abundance (concentration: 4mM) of the same target?
Answer: 0.922 ± 0.045

Question: And the NP40-soluble protein abundance (concentration: 6mM)?
Answer: 0.944 ± 0.025

Question: And the NP40-soluble protein abundance (concentration: 8mM)?
Answer: 0.861 ± 0.093

Question: What about the NP40-soluble protein abundance (concentration: 10mM) of the same target?
Answer: 0.85 ± 0.052

Question: With UniProt Q9ULE6 as the target, how does the NP40-soluble protein abundance (concentration: 1mM) read?
Answer: 1.08 ± 0.084

Question: And the NP40-soluble protein abundance (concentration: 2mM)?
Answer: 1.03 ± 0.12

Question: What about the NP40-soluble protein abundance (concentration: 4mM) of the same target?
Answer: 1.06 ± 0.092

Question: What about the NP40-soluble protein abundance (concentration: 6mM) of the same target?
Answer: 0.991 ± 0.1

Question: What about the NP40-soluble protein abundance (concentration: 8mM) of the same target?
Answer: 1.05 ± 0.045

Question: What about the NP40-soluble protein abundance (concentration: 10mM) of the same target?
Answer: 1.02 ± 0.048

Question: For UniProt Q9UL54-2, which NP40-soluble protein abundance (concentration: 1mM) is on record?
Answer: 1.29 ± 0.17

Question: And the NP40-soluble protein abundance (concentration: 2mM)?
Answer: 1.54 ± 0.35

Question: What about the NP40-soluble protein abundance (concentration: 4mM) of the same target?
Answer: 1.57 ± 0.33

Question: What about the NP40-soluble protein abundance (concentration: 6mM) of the same target?
Answer: 1.67 ± 0.33

Question: And the NP40-soluble protein abundance (concentration: 8mM)?
Answer: 1.63 ± 0.24

Question: What about the NP40-soluble protein abundance (concentration: 10mM) of the same target?
Answer: 1.69 ± 0.4

Question: For UniProt Q9Y3I0, which NP40-soluble protein abundance (concentration: 1mM) is on record?
Answer: 0.997 ± 0.038

Question: What about the NP40-soluble protein abundance (concentration: 2mM) of the same target?
Answer: 0.974 ± 0.025

Question: And the NP40-soluble protein abundance (concentration: 4mM)?
Answer: 0.979 ± 0.043

Question: What about the NP40-soluble protein abundance (concentration: 6mM) of the same target?
Answer: 1.04 ± 0.04

Question: And the NP40-soluble protein abundance (concentration: 8mM)?
Answer: 1.02 ± 0.048

Question: What about the NP40-soluble protein abundance (concentration: 10mM) of the same target?
Answer: 1.02 ± 0.048
